From PubChem BioAssay (NCI)
Compounds without any hit were thinned out: in the full panel of roughly 83,000, 20% have a hit.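 The test compound was applied at a single concentration to cells in 96-well plates for 48 hours, and percent growth was recorded.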 Values without a mark were called inactive. Activity calls are given as the source filed them. Rule for the calls: active = growth percent below 10; inactive = the rest.

Test system: SK-MEL-5 melanoma
Experiment: NCI-60 one-dose screen, 48 h (100 = growth as untreated, 0 = no growth, -100 = all killed)
Conditions: 10 µM unless noted

Compound | growth
CCN(CC)CCNc1ccc(C)c2sc3cc(C)ccc3c(=O)c12 | 21.9%
CCOC(=O)c1sc2ccc(NCc3nc[nH]c3C)cc2c1NC(=O)c1cc(OC)c(OC)c(OC)c1 | 96.9%
O=C(NCc1cccnc1)c1cc(-c2csc3c(=O)cc(N4CCOCC4)oc23)cc2c1OCCO2 | 39.6%
COc1ccc(/C=C(\C#N)n2nnc3ccccc32)cc1 | 6.7% (active)
COc1ccc(C(=O)/C=C/C23c4ccccc4C(c4ccccc42)C2C(=O)NC(=O)C23)cc1 (centres undefined) | 95.9%
O=C1CSC(c2ccccc2O)N1c1nnc(Cn2cnnc2)o1 (centres undefined) | 95.1%
O=C1CSC(c2ccc(O)cc2)N1c1nnc(Cn2cnnc2)o1 (centres undefined) | 105%
O=C(NCOC(O)C(Cl)(Cl)Cl)NCOC(O)C(Cl)(Cl)Cl (centres undefined) | 102%
CCOC(=O)c1c(C)[nH]c(C(=O)CCC(=O)OC)c1C | 106%
O=C1CC(c2ccc3c(c2)OCO3)Nc2cc3c(cc21)OCO3 (centres undefined) | 1.16% (active)
Cc1nc(-c2ccccc2)cc2c(O)c(C(=O)N/N=C/c3ccc(N(C)C)cc3)[nH]c(=O)c12 | 83.4%
N#Cc1c(N)n2c(nc1=Nc1ccc(Cl)cc1)sc1cc(Cl)ccc12 | 61.1%
COc1cc(NC(=O)c2cccc(-c3cc(=O)c4c(O)c(OC)c(OC)cc4o3)c2)cc(OC)c1OC | 39.2%
C=C1c2c(C)nn(-c3ccc(N)cc3)c2N(C)C23CC1C1(C)c4c(C)nn(-c5ccc(N)cc5)c4N(C)C(C)(CC12)C3 (centres undefined) | 52.9%
C=CCOc1cccc(/C=C2\SC(=Nc3ccc(O)cc3)NC2=O)c1 | -39% (active)
COc1cc(C2CC(=O)Nc3n[nH]c(-c4ccccc4)c32)cc(OC)c1OC (centres undefined) | 68%
CN1CCN(C(=O)[C@@]2(C)CC[C@]3(C)CC[C@]4(C)C(=CC[C@@H]5[C@@]6(C)C/C(=C/c7ccncc7)C(=O)C(C)(C)[C@@H]6CC[C@]54C)[C@@H]3C2)CC1 | 39.3%
CCOc1cc(C2C(Cl)C(=O)N2n2cnnc2)ccc1O (centres undefined) | 106%

Compound | growth
Nc1c(C(=O)Nc2ccccc2)sc2nc3c(cc12)CCCCCC3 | 9.45% (active)
Cn1c(NCCc2ccc(O)c(O)c2)nc2c1c(=O)n(Cc1ccc(Cl)cc1)c(=O)n2C | 75.3%
CCCCNCC(=O)Nc1ccc(C(=O)OCC)cc1 | 101%
CCCCCCN(CCCCCC)CC(O)c1cccc2ccc(Cl)cc12 (centres undefined) | 61.8%
O=C(c1ccccc1)c1ccc(Cl)c([N+](=O)[O-])c1 | 101%
C[C@@H]1CC[C@@H]2[C@@H]1[C@H](OC(=O)/C=C/c1ccccc1)[C@]1(C3CCCCC3)C[C@@H](NC(=O)CO)[C@@]2(C)O1 | 104%
N[C@@H]1CCC[C@H]1NCCCCN1C(=O)c2cccc3cccc(c23)C1=O | 93.1%
NC(N)=N/N=C(/c1ccccc1)c1ccc(N)cc1 | 101%
O=C1N/C(=N/O)S/C1=C/c1cn(-c2ccccc2)nc1-c1ccccc1 | 102%
COC1=CC(c2ccc[nH]2)=N/C1=C\c1[nH]c(C)c(C(=O)OCCn2cc(CCC[C@@H]3Cc4cc(O)ccc4C4CC[C@]5(C)[C@@H](O)CC[C@H]5C43)nn2)c1C (some centres undefined) | 88.2%
N#Cc1c(Oc2ccc([N+](=O)[O-])cc2)nc2sc3cc(Cl)ccc3n2c1=N | 58.1%
COc1cc2c(=O)n(CCCn3ccnc3)c3c4cc5c(cc4ccc3c2cc1OC)OCO5 | -75.9% (active)
CN(C)S(=O)(=O)n1cnc([C@@H]2[C@@H]3C(=O)OC[C@@H]3C[C@]23N=CN(Cc2ccccc2)C3=O)c1 | 102%
COc1ccc(Oc2nc(Nc3ccc(N4CCCCC4)nc3)ncc2NC(=O)c2cc(OC)cc(OC)c2)cc1 | 28.7%
COc1cc(/C=C/c2nc(Nc3ccc(S(=O)(=O)Nc4cc(C)on4)cc3)c3ccccc3n2)ccc1O | 52.6%
CN1CCN(C2=C(Cl)C(=O)c3ccccc3C2=O)CC1 | 26.8%
CS(=O)(=O)c1ccc(-c2[nH]c3ccc(F)cc3c2/C=N/NC(N)=S)cc1 | 17.3%

Test system: UACC-62 melanoma
Experiment: as above
Conditions: 10 µM unless noted

Compound | growth
CCN(CC)CCNc1ccc(C)c2sc3cc(C)ccc3c(=O)c12 | -15.2% (active)
CCOC(=O)c1sc2ccc(NCc3nc[nH]c3C)cc2c1NC(=O)c1cc(OC)c(OC)c(OC)c1 | 92.9%
O=C(NCc1cccnc1)c1cc(-c2csc3c(=O)cc(N4CCOCC4)oc23)cc2c1OCCO2 | 12.2%
COc1ccc(/C=C(\C#N)n2nnc3ccccc32)cc1 | 21.4%
COc1ccc(C(=O)/C=C/C23c4ccccc4C(c4ccccc42)C2C(=O)NC(=O)C23)cc1 (centres undefined) | 90.6%
CCN(CC)CCOc1ccc(/C(=C(\C)c2ccc(OC)c(F)c2)c2ccc(Cl)cc2)cc1 | 60.1%
O=C1CSC(c2ccccc2O)N1c1nnc(Cn2cnnc2)o1 (centres undefined) | 90.8%
O=C1CSC(c2ccc(O)cc2)N1c1nnc(Cn2cnnc2)o1 (centres undefined) | 97.2%
O=C(NCOC(O)C(Cl)(Cl)Cl)NCOC(O)C(Cl)(Cl)Cl (centres undefined) | 98.8%
CCOC(=O)c1c(C)[nH]c(C(=O)CCC(=O)OC)c1C | 101%
O=C1CC(c2ccc3c(c2)OCO3)Nc2cc3c(cc21)OCO3 (centres undefined) | 21%
O=C1/C(=C/c2ccccc2[N+](=O)[O-])COc2ccc(O)c(O)c21 | -86.6% (active)
Cc1nc(-c2ccccc2)cc2c(O)c(C(=O)N/N=C/c3ccc(N(C)C)cc3)[nH]c(=O)c12 | 97.3%
N#Cc1c(N)n2c(nc1=Nc1ccc(Cl)cc1)sc1cc(Cl)ccc12 | 63.4%
COc1cc(NC(=O)c2cccc(-c3cc(=O)c4c(O)c(OC)c(OC)cc4o3)c2)cc(OC)c1OC | 49.4%
C=C1c2c(C)nn(-c3ccc(N)cc3)c2N(C)C23CC1C1(C)c4c(C)nn(-c5ccc(N)cc5)c4N(C)C(C)(CC12)C3 (centres undefined) | 77.1%
C=CCOc1cccc(/C=C2\SC(=Nc3ccc(O)cc3)NC2=O)c1 | 34.7%

Compound | growth
COc1cc(C2CC(=O)Nc3n[nH]c(-c4ccccc4)c32)cc(OC)c1OC (centres undefined) | 38%
CN1CCN(C(=O)[C@@]2(C)CC[C@]3(C)CC[C@]4(C)C(=CC[C@@H]5[C@@]6(C)C/C(=C/c7ccncc7)C(=O)C(C)(C)[C@@H]6CC[C@]54C)[C@@H]3C2)CC1 | 37.8%
CCOc1cc(C2C(Cl)C(=O)N2n2cnnc2)ccc1O (centres undefined) | 95.5%
Cn1c(NCCc2ccc(O)c(O)c2)nc2c1c(=O)n(Cc1ccc(Cl)cc1)c(=O)n2C | 82.7%
CCCCNCC(=O)Nc1ccc(C(=O)OCC)cc1 | 95.3%
CCCCCCN(CCCCCC)CC(O)c1cccc2ccc(Cl)cc12 (centres undefined) | 51.4%
O=C(c1ccccc1)c1ccc(Cl)c([N+](=O)[O-])c1 | 93.2%
C[C@@H]1CC[C@@H]2[C@@H]1[C@H](OC(=O)/C=C/c1ccccc1)[C@]1(C3CCCCC3)C[C@@H](NC(=O)CO)[C@@]2(C)O1 | 97%
NC(N)=N/N=C(/c1ccccc1)c1ccc(N)cc1 | 91.2%
O=C1N/C(=N/O)S/C1=C/c1cn(-c2ccccc2)nc1-c1ccccc1 | 102%
COc1cc2c(=O)n(CCCn3ccnc3)c3c4cc5c(cc4ccc3c2cc1OC)OCO5 | -50.9% (active)
CN(C)S(=O)(=O)n1cnc([C@@H]2[C@@H]3C(=O)OC[C@@H]3C[C@]23N=CN(Cc2ccccc2)C3=O)c1 | 106%
CCCCS(=O)(=O)Oc1ccc(-c2nc(C)c(C(=O)OCC)s2)cc1C=O | 64.6%
COc1ccc(Oc2nc(Nc3ccc(N4CCCCC4)nc3)ncc2NC(=O)c2cc(OC)cc(OC)c2)cc1 | 18.8%
COc1ccc(OC)c(C(=O)Nc2cccc(-c3cc(=O)c4ccccc4o3)c2)c1 | 87.1%
CN1CCN(C2=C(Cl)C(=O)c3ccccc3C2=O)CC1 | 32.9%
CS(=O)(=O)c1ccc(-c2[nH]c3ccc(F)cc3c2/C=N/NC(N)=S)cc1 | 14.7%
